Reference: ChEMBL document CHEMBL3988442, “University of Dundee, Small-Polar-MMV Screening Library” (2021)

Key:
[1] = molecular target: T1, Aspartate--tRNA(Asp/Asn) ligase (Mycobacterium tuberculosis (strain ATCC 25618 / H37Rv)) (UniProt P9WFW3); test: Assay for Asp RNA synthetase-1 from Mycobacterium tuberculosis; assay type: functional; set-up: scale not given: direction of the effect not stated beside the values; conditions: 30 µM; further: in the data most compounds retested in dose-response had high values
T1 sequence (whole entry): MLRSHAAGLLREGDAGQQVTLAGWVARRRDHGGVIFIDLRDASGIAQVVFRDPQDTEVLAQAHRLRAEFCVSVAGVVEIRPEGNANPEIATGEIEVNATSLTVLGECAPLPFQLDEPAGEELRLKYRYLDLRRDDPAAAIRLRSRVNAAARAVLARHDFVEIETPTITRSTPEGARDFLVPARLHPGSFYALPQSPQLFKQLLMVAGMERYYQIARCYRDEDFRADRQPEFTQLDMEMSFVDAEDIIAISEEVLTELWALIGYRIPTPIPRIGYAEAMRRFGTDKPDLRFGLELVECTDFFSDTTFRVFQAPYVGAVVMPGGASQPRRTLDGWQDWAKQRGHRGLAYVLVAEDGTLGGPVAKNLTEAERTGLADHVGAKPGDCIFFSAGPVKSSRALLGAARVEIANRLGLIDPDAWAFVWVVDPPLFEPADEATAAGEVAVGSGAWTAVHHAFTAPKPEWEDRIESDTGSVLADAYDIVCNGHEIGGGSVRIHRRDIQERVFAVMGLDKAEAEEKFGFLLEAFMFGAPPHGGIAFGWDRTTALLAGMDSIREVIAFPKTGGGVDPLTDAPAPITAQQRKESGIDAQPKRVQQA

[2] = molecular target: Shiga toxin 2 (Escherichia coli O157:H7) (UniProt P09385+P09386); test: E. coli 0.157:H7 Shiga Toxin SOP - stx2 screening assay; assay type: functional; set-up: scale not given: direction of the effect not stated beside the values; conditions: 30 µM

SMILES | Percent Effect [1] [%] | Percent Effect [2] [%]
O=S(=O)(c1ccccc1)N1CCCN(CCCn2ccnc2)CC1 | -2.67 | -12.6
Cc1noc(C)c1CN1CC[C@@H](OCC2CC2)[C@@H](Cc2ccccc2)C1 | 0.779 | 16
O=C(CCCc1ccc(F)cc1)N1C[C@@H](CN2CCOCC2)[C@@H](CO)C1 | 5.03 | -6.96
CN(C)S(=O)(=O)c1ccc(CN2CCCC2c2ccc[nH]2)o1 (configuration not stated) | -3.62 | 8.06
O=C(NCCNc1ncccn1)N1CCN(Cc2cccnc2)CC1 | 6.28 | -6.42
COc1ccccc1OC1CCN(Cc2cnc(N(C)C)nc2)CC1 | -2.72 | 17.9
Cc1nn(C)c(C)c1C1CCCN1C(=O)CCc1cscn1 (configuration not stated) | -2.02 | 20.4
COc1ccc(-c2ccnc3c2C(=O)CCC3)cc1 | -5.43 | -32.1
Cc1nccn1-c1nccnc1C1CCN(Cc2ccc(F)cc2)CC1 | -0.338 | -6.1
Cc1cccc(-c2noc(CN3CCC(N4CCNC4=O)CC3)n2)c1 | 0.152 | 11.2
CN1CCN(C(=O)c2cccc(OCc3cscn3)c2)CC1 | 0.522 | -26.5
OC(COCc1ccccc1Cl)CN1CC(n2cccn2)C1 (configuration not stated) | 0.411 | 29.1
CCc1nc(CC(=O)N2CCn3c(nnc3C(F)(F)F)C2)cs1 | 1.3 | 17.9
O=C(NCCn1ccc(-c2ccccn2)n1)c1ccncc1 | -6.73 | -58.6
Cc1cc(CN(Cc2cccs2)CC2CCCO2)no1 (configuration not stated) | 1.32 | 12.5
CCn1nnc2cc(C(=O)N3CCCC3Cn3cc(C)cn3)ccc21 (configuration not stated) | -2.54 | 0.821
CC(C)=CCN1CCOC(Cn2nc(C)cc2C)C1 (configuration not stated) | -3.08 | 24.4
COCCN1C(=O)C[C@H]2[C@H]1CCN2Cc1cccc(C#N)c1 | -5.22 | -7.15
COc1ccc(CN2CCN(C(C)c3nc(C4CC4)no3)CC2)cc1 (configuration not stated) | -3.61 | 0.241
CC(=O)N1CCC(C(=O)N(C)[C@@H]2CCC[C@@H](N3CCCC3)[C@@H]2O)CC1 | 1.35 | -6.16
CCOCCCNC(=O)c1cn(CC)nc1C | -4.5 | -51.1
CC(C)S(=O)(=O)N1CCC(c2cc3n(n2)[C@@H](C(F)(F)F)C[C@@H](C)N3)C1 (some centres not stated) | -2.54 | -27.2
CN(Cc1nnc(C2CC2)n1C)C(=O)c1ccnc(OC2CCC2)c1 | -0.39 | 3.48
COc1ccc(C)cc1S(=O)(=O)NCC(c1cccn1C)N(C)C (configuration not stated) | -4.54 | 2.58
c1cnnc(NCC2CN(CCN3CCCCC3)CCO2)c1 (configuration not stated) | -4.13 | -5.19
Cc1csc(Nc2nccnc2C2CCCN2C(=O)C(C)C)n1 (configuration not stated) | 7.04 | 13.1

SMILES | Percent Effect [1] [%] | Percent Effect [2] [%]
CC(C)CC(CNC(=O)NCc1cc[nH]n1)N1CCOCC1 (configuration not stated) | -6.68 | -30.7
CSc1ccc(-c2nc(CN3CCC(NC(C)=O)C3)c(C)o2)cc1 (configuration not stated) | 2.73 | -5.95
CNC(=O)C1Cn2ccnc2C2(CCN(Cc3cccc(C)n3)CC2)O1 (configuration not stated) | 1.82 | 0.0939
CCc1ccsc1C(=O)N1CCN(CC(O)CC)CC1 (configuration not stated) | 1.06 | -26.4
Cc1nc(C)c(C(=O)OCCNc2ncccc2C#N)s1 | 1.71 | -15.1
Cn1c(Cn2ccnc2)nnc1C1CCCN(C2CCCCC2)C1 (configuration not stated) | -2.02 | -14.9
Cc1cc(S(=O)(=O)N2CCC(S(C)(=O)=O)CC2)ccc1F | 1.15 | -4.34
CC(=O)Nc1nc(CN2CCOC(Cn3cc(C)cn3)C2)cs1 (configuration not stated) | -1.93 | 16.6
OC(COc1ccccc1)CN1CCc2c(ncn2C2CC2)C1 (configuration not stated) | -7.92 | -25.6
CC(C)NC(=O)N1CCc2nc(C(=O)NCc3ccccc3)sc2CC1 | 0.168 | 4.49
Cc1cc2c(cc1C)C(NCc1nnc3n1CCCCC3)CCCO2 (configuration not stated) | 0.212 | -2.95
Cc1nc[nH]c1-c1nc2cc(S(=O)(=O)N3CCCC3)ccc2n1C | 1.21 | 0.151
CN(CCc1ccccn1)S(=O)(=O)N1CCCC1c1ccco1 (configuration not stated) | 2.3 | 32.1
COCCc1noc(CNCC2CCCN2c2cccnn2)n1 (configuration not stated) | 4.93 | -3.58
CN(Cc1ccccc1)CC(O)Cn1cnc2ccccc2c1=O (configuration not stated) | -0.611 | -4.12
Cc1ccc(CNC2CCN(CCc3ccncc3)CC2)cc1C | -5.11 | -49.6
O=C(N[C@@H]1CN(Cc2ccccc2)C[C@@H]2CCCO[C@@H]21)C1CC1 | 1.66 | -19.6
CCn1ccnc1CN1C[C@@H](CN2CCCC2)[C@@H](CO)C1 | -3.33 | 6.48
CCn1c(C(=O)N2CCN(C(=O)COC)CC2)cc2ccccc21 | -7.07 | -41.5
CCC1c2cccn2CCN1C(=O)c1ccc2nonc2c1 (configuration not stated) | 4.26 | -4.14
Cn1c(CC2CCS(=O)(=O)C2)nnc1SCCOc1cccc(Cl)c1 (configuration not stated) | 2.13 | -13
Cn1nc(CNC(=O)C2COc3ccccc3O2)cc1C1CC1 (configuration not stated) | 6.34 | 17
CN(C)CCNC(=O)CNC(=O)N1CCc2c([nH]c3ccc(Cl)cc23)C1 | 6.71 | -77.4
Cc1ccc(C)c(NC(=O)c2n[nH]c(-n3cnnc3)n2)c1 | -4.33 | -11.6
CCN(Cc1ccc2c(c1)OCO2)C(=O)NC(C)Cn1cccn1 (configuration not stated) | -0.819 | -12.4
COCCNC(=O)CCc1c(C)nn(-c2nc(C)c(C)c(=O)[nH]2)c1C | -1.79 | -2.84

SMILES | Percent Effect [1] [%] | Percent Effect [2] [%]
CCc1cnc2c(c1NCc1ccncc1)c(=O)n(C)c(=O)n2C | -0.949 | -7.71
O=C(CCc1cc2n(n1)CCCN(C(=O)c1ccccn1)C2)NC1CC1 | -1.14 | 9.76
COc1ccc(CN2C[C@@H](OCc3csc(C)n3)[C@H]3COC[C@H]32)cc1 | -1.16 | -12.3
CSCC(=O)N1CCCC(n2ccnc2C(C)C)C1 (configuration not stated) | -2.84 | 28.1
CC(Oc1ccccc1C(F)(F)F)C(=O)NCCC(=O)N(C)C (configuration not stated) | -1.14 | 8.25
Cc1ccccc1CCNC(=O)C1CC(=O)N(CC(F)(F)F)C1 (configuration not stated) | 4.08 | 9.05
c1cnn(CC2CN(CCc3ccncc3)CCO2)c1 (configuration not stated) | 2.1 | 17.1
Cc1cnn(CCNCC(O)COc2ccc(Cl)cc2)c1 (configuration not stated) | -2.57 | -37.4
O=C(c1ccc(F)c(F)c1)N1CCCSCC1CN1CCCC1 (configuration not stated) | 3.66 | 2.2
CCC(CNC(=O)c1cc(OC)ccc1Br)N1CCc2ccccc2C1 (configuration not stated) | 4.47 | 9.68
Cc1cnn(CC2CCCN2Cc2nnsc2Cl)c1 (configuration not stated) | -2.88 | 9.02
O=C(NCc1cccs1)C1CN(C(=O)c2cccs2)CC12CCOCC2 (configuration not stated) | 6.61 | 5.39
Cc1nc(CN2CCCC(N(C)Cc3c(C)noc3C)C2)no1 (configuration not stated) | -5.45 | 18.6
Cc1ccccc1N1CCCN(C(=O)CCCS(N)(=O)=O)CC1 | 6.58 | -25.7
CCc1nc2n(n1)CC(NCc1nc(C)ccc1O)CC2 (configuration not stated) | -1.83 | 11.7
Cc1c(NC(=O)NCC(C)N2CCOCC2)cccc1OC(F)F (configuration not stated) | -1.79 | 3.31
O=C(Cc1ccc2c(c1)CCCC2)NCCc1ccccn1 | 2.5 | 29.1
COc1ccc(Oc2cncc(C3CCCN3C(C)=O)n2)cc1 (configuration not stated) | 0.194 | -6.98
Cn1ncc2c1CCCC2NCc1cc(Br)cs1 (configuration not stated) | -1.12 | 7.1
COCCO[C@@H]1CCN(C(=O)c2ccc(C)o2)[C@@H]1Cc1cccnc1 | -0.436 | -14.3
Cc1cc(C)n(CC2CCCN2C(=O)c2ccc3c(c2)OCO3)n1 (configuration not stated) | -1.99 | -23.4
CN(Cc1nc2c(cnn2C)c(=O)[nH]1)Cc1ccc(F)cc1F | -2.26 | -10.7
COCC(=O)N1CC[C@H]2C[C@@H](c3nnc(C4CC4)o3)O[C@@H]2C1 | -1.34 | -18.9
Cc1nc(C)n(CC2CCCCN2CC(=O)Nc2cccnc2)n1 (configuration not stated) | -1.56 | 7.21
CSCC(CCO)NC(=O)Nc1cc(Br)ccc1C (configuration not stated) | 3.02 | -10.3
CC(C)c1nc(C2CCCN2CC(=O)Nc2ccc(Cl)cn2)no1 (configuration not stated) | -6.33 | 9.53

SMILES | Percent Effect [1] [%] | Percent Effect [2] [%]
CN1CCCN(C[C@@H]2CN(C(=O)CCC3CCCC3)C[C@@H]2CO)CC1 | 6.99 | -19.6
Cc1nc(CNC(=O)Cn2nc(-c3ccc(F)cc3)oc2=O)cs1 | -0.967 | 17.9
Cn1ccc(NC(=O)Cc2cccc(F)c2)n1 | 3.36 | -9.92
CC(C)NC(=O)c1n[nH]c(-n2cnnc2)n1 | -4.62 | -0.0919
Cc1nn(C)c(N(C)C)c1CNCc1ccccc1CN(C)C | -4.76 | -24.6
CCCn1nc2c(cc1=O)CN(CCCN1CCCC1=O)CC2 | 10.1 | 12.4
CCN1CC(C(=O)NC(C)(C)CNC(=O)OC(C)(C)C)CC1=O (configuration not stated) | 4.36 | 15.4
N#CC1(C(=O)NCCCNc2ccc(C(F)(F)F)cn2)CCCC1 | 2.12 | 21.2
CCOCCN1CCN(Cc2cccc(C(=O)N(C)C)c2)CC1 | -3.67 | -26.9
Cc1nc(CN2C[C@@H]3CN(C(=O)c4ccnnc4)C[C@@H]3C2=O)cs1 | -3.71 | -1.02
O=C(c1ccccc1OCC1CC1)N1CCCC(n2ccnc2)C1 (configuration not stated) | 6.48 | -13.9
CC(C)CCN(C)C(=O)c1nc(S(C)(=O)=O)n2ccccc12 | -3.39 | 26.2
CC(C)NC(=O)N1CCN(S(=O)(=O)C2CC2)CC2(CC(=O)N(C)C2)C1 (configuration not stated) | -1.56 | -20.5
O=C1CC2(CCN(Cc3ccoc3)C2)CN1c1ccc2c(c1)OCO2 (configuration not stated) | 5.29 | -93.1
Cc1nc(C2CCCN(C(=O)c3cc(Cl)c[nH]3)C2)no1 (configuration not stated) | -3.91 | 0.906
O=c1[nH]c2c(c(=O)n1C1CCCCC1)CCC2Nc1ccccc1Cl (configuration not stated) | 4.33 | -5.14
Cc1cccc(CN2CCc3c(nc(N4CCCCC4C)[nH]c3=O)C2)n1 (configuration not stated) | -1.15 | 21.7
CCOc1ccccc1C(CC(=O)Nc1nc(C)cs1)NC(C)=O (configuration not stated) | -0.233 | 30.8
CNc1cc(N2CCCC2CNCc2ccccn2)ncn1 (configuration not stated) | 1.56 | -35.2
COCC1COCCC12CCN(CCc1ccccc1)CC2 (configuration not stated) | -6.15 | 2.07
COCC1CN(Cc2ccsc2)Cc2nn(C)cc21 (configuration not stated) | 15.7 | -13.1
Cc1ccc(S(=O)(=O)N2CSCC2C(=O)N(C)C2CC2)cc1Cl (configuration not stated) | 3.03 | 19.2
CCOCC(O)CN1CCN(C(=O)c2cnc3n[nH]c(C)c3c2)CC1 (configuration not stated) | 1.04 | 30.1
